# Screening results deposited in PubChem BioAssay by several laboratories.
# IL1B NFkB inh: blocks IL-1B driven NFkB nuclear translocation in HUVEC cells. HUVEC IL-1B NFkB p65 nuclear translocation imaging. inhibition, % at 2 µM. actives 0.43% (n = 94,000);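 active = inhibition above about 30% together with a positive call from visual inspection of the well image, limit read from the data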;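 also: nuclear over cytoplasmic p65 intensity ratio measured by imaging; 0% = IL-1B stimulated DMSO wells and 100% = unstimulated DMSO wells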
# ERa coact pot: ER-alpha (human) coactivator binding potentiation; P03372; TR-FRET ERalpha-LBD/SRC-Cy5 coactivator binding, 2 h; 100 = basal binding, no effect; coactivator binding (% of control), % at 25.6 µM; actives 1.3% (n = 86,000); AID 639; in the data active = activity above about 200%;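 also: binding measured in presence of low estradiol as agonist stimulus; 0% = peptide alone without receptor and 100% = receptor with peptide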
# HUVEC tox IL1B: HUVEC cytotoxicity counter-screen, IL-1B stimulated; HUVEC cell count loss, Hoechst imaging; cell count reduction, % at 2 µM; actives 0.41% (n = 94,000); AID 845;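 active = cell count reduction more than 3 SD above the screen-wide mean, cut at about 70% in these data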;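 also: normalized per plate to untreated control cells as the no-loss baseline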
# ERa SRC1 inh: blocks coactivator binding to human estrogen receptor alpha. P03372. TR-FRET ER-alpha LBD / SRC-1 peptide, estradiol-bound. inhibition, % at 25.6 µM. actives 1.7% (n = 86,000); in the data active = inhibition above about 50%;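 also: 0% = receptor plus peptide control and 100% = peptide only without receptor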
# NFkB transloc pot: enhances IL-1B driven NFkB nuclear translocation; activation, % at 2 µM; actives 0.3% (n = 94,000); HUVEC IL-1B NFkB p65 nuclear translocation imaging;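 active = activation above 40%, about the mean plus 3 SD, also judged a hit on visual image review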;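 also: percent activation is computed from the nuclear over cytoplasmic p65 intensity ratio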
# ERb coact inh: blocks coactivator binding to human estrogen receptor beta. AID 633. actives 1.3% (n = 86,000). Q92731. inhibition, % at 25.6 µM. TR-FRET ER-beta LBD / SRC1-Cy5 peptide binding; receptor agonist-loaded with 1 µM estradiol;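 active = compounds whose percent inhibition of the receptor-coactivator binding signal exceeds about 50% in the single-dose screen, limit read from the data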;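 also: 0% = receptor plus peptide wells without compound and 100% = peptide-only wells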
# Target sequence (Q92731 whole entry, looked up, the tested form may be a part): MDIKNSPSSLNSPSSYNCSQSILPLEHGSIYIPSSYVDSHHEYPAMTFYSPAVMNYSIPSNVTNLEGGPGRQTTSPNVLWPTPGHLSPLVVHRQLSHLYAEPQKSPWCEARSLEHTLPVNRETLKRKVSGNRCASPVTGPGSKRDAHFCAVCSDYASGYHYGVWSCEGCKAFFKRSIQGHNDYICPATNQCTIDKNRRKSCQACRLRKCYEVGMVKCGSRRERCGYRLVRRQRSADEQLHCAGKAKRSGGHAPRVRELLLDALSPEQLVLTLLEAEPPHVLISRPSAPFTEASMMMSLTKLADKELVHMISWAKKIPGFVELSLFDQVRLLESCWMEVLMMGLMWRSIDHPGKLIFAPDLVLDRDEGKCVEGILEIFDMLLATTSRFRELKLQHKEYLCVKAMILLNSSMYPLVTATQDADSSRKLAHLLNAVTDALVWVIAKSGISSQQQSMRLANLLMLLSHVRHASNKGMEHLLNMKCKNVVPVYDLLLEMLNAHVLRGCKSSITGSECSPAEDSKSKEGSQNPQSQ
# The depositor's hits bear a star; x = no result shown; [ ] = dose if it differs, or a comment. In the library only some 3.6% were active in any assay of this set; here they are far more common.
SMILES,IL1B NFkB inh,ERa coact pot,HUVEC tox IL1B,ERa SRC1 inh,NFkB transloc pot,ERb coact inh
Cc1cc(N2CCN(C(=O)c3ccco3)CC2)n2nc(C)c(-c3ccccc3)c2n1,-8,220*,-30,-28,9,5
O=c1c2cc(N3CCOCC3)ccc2[nH]c(=S)n1CCN1CCCC1,x,84,x,29,x,15
CCCN1Cc2cccc(C(=O)Nc3ccc4c(c3)OCO4)c2C1=O,x,79,x,11,x,13
CCc1nnc(NC(=O)[C@@H](NC(=O)c2cccc(S(=O)(=O)N(CC)CC)c2)C(C)C)s1,-10,x,12,x,10,x
N#Cc1cnn(-c2ncnc3sc4c(c23)CCCC4)c1N,-18,x,-8,x,17,x
CCOc1ccc(-c2nn3c(-c4ccc(OC)cc4)nnc3s2)cc1,x,677*[fluorescence artefact?],x,-82,x,-11
Cc1cc(C)n(-c2ccc(C(=O)OCC(=O)Nc3ccc(S(=O)(=O)N4CCCCC4)cc3)cc2)n1,9,109,18,-8,-9,-7
Cc1ccc(S(=O)(=O)NCC(=O)OCC(=O)Nc2ncc(Cl)cc2Cl)cc1,-8,69,-30,57*[fluorescence artefact?],8,42
Cc1cc2ccccc2n1CCNC(=O)Cc1cccc2ccccc12,-8,212*,8,0,7,5
c1ccc(-c2nc(C3CCCCC3)no2)cc1,0,99,-22,-9,0,68*
COc1ccc2c3c(cccc13)NN=C2C,30*,-3,29,98*[fluorescence artefact?],-30,99*[fluorescence artefact?]
C=CCn1c(SCC(=O)c2cccs2)nc2sc(C)c(C)c2c1=O,7,163,14,62*[fluorescence artefact?],-7,24
CSc1ccccc1C(=O)Nc1nccs1,4,121,2,76*[fluorescence artefact?],-4,-1
CC(=O)Nc1ccc(S(=O)(=O)NC(C(=O)O)C(C)C)cc1 (stereo unspecified),-8,105,21,-12,8,66*[fluorescence artefact?]
Cc1ccc(NC(=O)CCC(=O)O)cc1F,4,102,-25,-2,-4,4
Cc1ccc(C)c(SCC(=O)OCC(=O)c2ccco2)c1,6,70,-63,65*,-6,63*
Cc1cc2ccccc2n1CCNC(=O)c1ccc(S(=O)(=O)N2CCOCC2)cc1,x,98,x,70*[fluorescence artefact?],x,31
CCCSc1nc2c(cnn2-c2ccccc2)c(=O)[nH]1,x,201*,x,-6,x,13
CCOC(=O)c1c(NC(=O)CSc2nnc(-c3ccco3)o2)sc(C(C)=O)c1C,-8,156,-15,10,8,-3
N#CC(=C1N=c2ccccc2=N1)c1c(O)[nH]c2ccccc12,13,x,-12,x,-13,x
O=C(c1nnc(-c2ccncc2)o1)c1ccccc1Cl,9,99,0,3,-9,3
Cc1cc(C)c(NC(=O)CSc2nc3c(c(=O)n2C)SC(C)C3)c(C)c1 (stereo unspecified),-3,115,-10,-5,3,-6
O=C(CSCc1ccc(Cl)cc1)Nc1cccc(C(=O)Nc2ccccc2C(=O)O)c1,1,x,11,x,-1,x
CN1CCN(Cc2cc(=O)oc3cc4c(cc23)CCC4)CC1,-41,107,-12,-2,41*,-15
COC(=O)/C(=C(/F)Sc1cc(C)c(O)c(C)c1)C(F)(F)F,3,23,16,41,-3,29
SMILES,IL1B NFkB inh,ERa coact pot,HUVEC tox IL1B,ERa SRC1 inh,NFkB transloc pot,ERb coact inh
O=c1c2ccccc2nc2n1CC/C2=C/N1CCN(c2cccc(C(F)(F)F)c2)CC1,-4,59,-4,70*[fluorescence artefact?],4,100*[fluorescence artefact?]
Cc1ccc(S(=O)(=O)Nc2cc(NC(=O)CN3CCOCC3)ccc2Cl)cc1,13,120,12,-22,-13,-19
COc1ccc(NC(=O)Nc2ccc(OC)cc2)cc1,-4,107,2,-1,4,7
COc1ccccc1NC(=O)Cn1nnc(-c2ccccc2NC(=O)c2cccs2)n1,0,339*[fluorescence artefact?],11,-15,0,-5
O=C(N/N=C/c1ccc(O)c(O)c1O)/C(=C/c1ccc([N+](=O)[O-])cc1)NC(=O)c1ccccc1,-4,43,-11,89*[fluorescence artefact?],4,71*[fluorescence artefact?]
COC(=O)C(NC(=O)CCc1c(C)nc2ncnn2c1C)C(C)C (stereo unspecified),-6,85,-9,-8,6,66*[fluorescence artefact?]
CC(=Nc1ccc(C)cc1)c1sc2ccccc2c1O,-4,102,-8,-7,5,-10
CCCSc1nc2c(cnn2-c2ccc(C)c(C)c2)c(=O)[nH]1,1,244*[fluorescence artefact?],1,50*[fluorescence artefact?],-1,54*[fluorescence artefact?]
COc1ccc2[nH]c3c(c2c1)CCn1c-3nc2ccccc2c1=O,x,35,x,80*,x,40
Cn1nc(-c2ccc(N3CCOCC3)c(NC(=O)COc3ccccc3)c2)c2ccccc2c1=O,-2,133,-33,2,2,0
Cc1ccc(-c2nc3ccc(NS(=O)(=O)c4ccccc4)cc3[nH]2)o1,27,107,-98,5,-27,-8
CCOc1ccc(C2=Nn3c(nnc3-c3ccccc3OC)SC2)cc1,5,x,10,x,-5,x
COc1ccc(CCNC(=O)CSc2ncnc3c2oc2ccccc23)cc1OC,5,123,-2,-3,-5,0
Cc1ccc(C)c2c1[nH]c1ccc([N+](=O)[O-])cc12,-25,80,-9,7,25,6
Cc1cccn2c(=O)c3cc(C(=O)NCc4ccco4)c(=N)n(C(C)C)c3nc12,0,89,-6,3,-1,13
Cc1cc(NC(=O)CSc2cn(CCNC(=O)c3ccc(Cl)cc3)c3ccccc23)no1,x,58,x,70*,x,44
Cc1[nH]c2ccc(-c3nnc(SCC(=O)c4ccccc4F)o3)cc2c1C,5,62,-30,70*,-5,46
O=C(Cn1nnc(-c2ccccc2NC(=O)c2cccs2)n1)Nc1ccccc1,-15,200*[fluorescence artefact?],15,65*[fluorescence artefact?],15,57*[fluorescence artefact?]
c1coc(-c2nnc3sc(-c4cccs4)nn23)c1,6,82,1,17,-6,25
O=C(NCc1ccc2c(c1)OCO2)c1ccc2c(=O)n(C3CCCC3)c(=O)[nH]c2c1,-3,109,-15,3,3,6
Cc1cc(C)n(CC(=O)NCc2cc(-c3nn(C)c(=O)c4ccccc34)ccc2C)n1,-2,129,-16,34,2,18
O=C1CCCN1c1ccc(S(=O)(=O)Oc2cccc(Cl)c2)cc1[N+](=O)[O-],0,x,-13,x,0,x
Cc1c(/C=N/n2cnnc2)c2ccccc2n1CCOc1ccc(Cl)cc1,-32,119,-12,53*,32,5
CC(C)CN(CCC(=O)O)CC(C)C,-3,110,10,-2,3,60*
CCCOC(=O)NC(CC)COC(=O)Nc1cccc(C)c1C (stereo unspecified),-4,x,8,x,4,x
